Assay outcomes deposited in PubChem BioAssay by The Scripps Research Institute Molecular Screening Center.
The list is not random: actives were taken first. Their share in the collection is about 4.1%.
ssDAF-12 act = activators of S. stercoralis DAF-12 nuclear receptor. activation, % at 6.8 µM. HEK293 ssDAF-12/GRIP1 lit1-tk-luc reporter, luminescence; % of 3 µM dafachronic acid response. AID 652126. 370,000 tested, 1% active;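 active = activation above the mean over all tested compounds plus 3 SD, cut at about 0.9% in these data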;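 note: 0% = DMSO-only wells and 100% = 3 µM delta7-dafachronic acid wells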
hgDAF12 agonist = activates the H. glycines DAF-12 receptor ligand-binding domain; HEK293 GAL4-hgDAF12 UAS-luciferase reporter, agonist luminescence; normalized to butyrate control; activation, % at 6.8 µM; 370,000 tested, 1.8% active;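 active = activation above a cutoff set at the mean of all screened compounds plus 3 SD, cut at about 10% in these data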;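 note: 0% = DMSO wells and 100% = sodium butyrate wells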
DAX1 inh-1 = inhibits human nuclear receptor DAX1 | P51843 | HEK293 Gal4-DAX1 luciferase reporter, luminescence | inhibition, % at 6.75 µM | 340,000 tested, 0.99% active;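 active = inhibition above the mean over all tested compounds plus 3 SD, cut at about 4.2% in these data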;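 note: 0% = DAX1-transfected cells with DMSO and 100% = empty-vector control cells with DMSO; inhibition shows as a rise in luminescence from relieved DAX1 repression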
Target sequence (P51843 207-470 limits assumed): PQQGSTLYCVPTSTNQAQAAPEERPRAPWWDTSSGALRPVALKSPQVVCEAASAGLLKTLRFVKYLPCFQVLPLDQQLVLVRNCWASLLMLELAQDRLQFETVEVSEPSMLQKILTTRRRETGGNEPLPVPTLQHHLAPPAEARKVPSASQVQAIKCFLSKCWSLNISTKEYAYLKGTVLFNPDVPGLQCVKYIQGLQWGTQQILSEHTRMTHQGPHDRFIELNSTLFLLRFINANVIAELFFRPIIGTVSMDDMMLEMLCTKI
hcDAF12 agonist = activators of H. contortus DAF-12 nuclear receptor; HEK293 hcDAF-12 lit1-tk-luc reporter, luminescence; 0% DMSO, 100% Δ7-dafachronic acid; activation, % at 6.8 µM; 370,000 tested, 1.4% active; AID 652067;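 active = activation above the mean of all tested compounds plus 3 SD, cut at about 5.5% in these data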;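 note: 100% = response to 3 µM Δ7-dafachronic acid high control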
DAX1 inh-2 = DAX1 (NR0B1) inhibition, primary screen; HEK293T StAR-luciferase reporter, SF-1/DAX-1 repression relief; inhibition, % at 6.8 µM; 370,000 tested, 1.1% active; AID 652010;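 active = inhibition above the mean over all tested compounds plus 3 SD, cut at about 3.6% in these data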;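 note: 0% = DAX-1 cells with DMSO and 100% = cells lacking DAX-1 with DMSO; higher inhibition means more luminescence from relief of DAX-1 repression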
* marks the source's active call; other numbers are inactive results; . = no result shown.

SMILES	ssDAF-12 act	hgDAF12 agonist	DAX1 inh-1	hcDAF12 agonist	DAX1 inh-2
O=C(Nc1nc2ccccc2s1)c1ccccc1[N+](=O)[O-]	1.2*	7	0	2	1
Cc1nc(NC(=O)c2ccc(Cl)cc2)sc1Cc1ccc2c(c1)OCO2	0	4	0	-2	0
Brc1cccc(Cn2ccc3ccc(-c4ccc5ccn(Cc6cccc(Br)c6)c5c4)cc32)c1	-1	3	.	1	1
C=CCOc1cccc(/C=N/NC(=O)CN(c2cc(Cl)ccc2OC)S(=O)(=O)c2ccc(C)c([N+](=O)[O-])c2)c1	1.0*	0	1	1	0
Cc1ccc(NC(=O)c2ccc([N+](=O)[O-])cc2Cl)nc1	-1	11*	-1	0	2
COc1ccc(-c2nc(CN3CCN(Cc4cccc(Cl)c4)CC3)c(C)o2)cc1	-1	1	5.8*	-1	-1
CCCC12CN3CCN(CC(C3)/C1=N\NC(=O)c1ccccc1N)C2	0	6	2	2	2
COC(=O)[C@]12CCCCC=C1N(Cc1ccc(OC)cc1)C(=O)[C@@H]2CC(=O)NCc1ccccc1	-2	-2	.	-2	-1
O=C(Nc1nc(-c2cccs2)cs1)c1ccc(Cl)s1	-1	11*	0	-3	0
COc1ccc(NC(=O)c2c(Cl)nc3ccccn23)cc1	-2	1	-1	-1	1
Cc1nc2ccc(NC(=O)c3ccccc3)cc2s1	-1	11*	3	2	2
Cc1nc2ccc(NC(=O)Cc3ccsc3)cc2s1	1.3*	6	1	5.8*	2
Cc1nc(C2COc3ccccc3O2)sc1C(=O)O (centres undefined)	-1	2	5.5*	2	2
COc1ccc(S[C@]2(C(=O)N(C)C)CC(=O)N(c3ccsc3)[C@@H]2c2ccc(OC)cc2)cc1	-1	3	.	-1	-1
N/C(Cc1ccccc1Sc1ccccc1)=N\O	-2	3	-2	-2	0
O=C(Cc1ccc(Cl)cc1)c1ccc(O)cc1	-1	6	4.9*	1	1
COc1ccc(-c2nc(-c3ccc(C(=O)O)cc3)no2)cc1	0	12*	0	6.9*	3.9*
C[C@@H]1COc2cc(Br)ccc2S(=O)(=O)N1Cc1cn(Cc2ccc(F)cc2)nn1	-2	2	.	-1	0
C=CCOc1ccc(/C=C/C(C)=N\O)cc1	0	9	2	3	3.9*
CCN1C(=O)c2cccc3c(S(=O)(=O)Nc4ccccn4)ccc1c23	0	-1	6.7*	3	1
CN=CC1=C(O)C(C(=O)OC)C(C)(C)CC1=O (centres undefined)	-1	1	4.3*	-1	0
O=C(CC1CCCC1)N1CC[C@H]2[C@H](CCCN2Cc2cc(F)cc(F)c2)C1	-1	0	.	-1	0
COc1ccc2nc(NC(=O)Nc3ccccc3OC)sc2c1	0	9	3	2	2
COc1ncc(-c2cc(C(C)=O)c3n(c2=O)CCC3)c(OC)n1	-1	3	.	-1	0
O=C(C=Cc1cccs1)c1cccs1	0	5	0	-1	0
SMILES	ssDAF-12 act	hgDAF12 agonist	DAX1 inh-1	hcDAF12 agonist	DAX1 inh-2
CCOC(=O)[C@]12CCCC=C1N(Cc1ccc(OC)cc1)C(=O)[C@@H]2CC(=O)NCc1ccc(OC)c(OC)c1	-2	-1	.	-2	-1
Cc1noc(C)c1-c1ccc(C(=O)NCc2ccco2)c2occc12	0	-1	.	0	2
O=C(CNC(=O)c1ccco1)Nc1cccc(Cl)c1	0	1	0	5.8*	0
CCOC(=O)CNC(=O)c1ccc(OCC(F)(F)F)cc1	0	13*	1	1	2
Cc1ccc(CSc2nc3c(c(N(C)C)n2)CCCC3)cc1	-2	3	0	-2	-1
CCCCOc1ccc(/C=C/C(=O)NCCc2nc3ccccc3[nH]2)cc1	-2	-1	-1	-3	-1
O=C(NN=C1CCCCCC1)c1ccc2c(c1)OCO2	-1	10	2	-1	0
CCCC(C(=O)NCC1CCCO1)N(C(=O)CNS(=O)(=O)c1ccccc1)c1ccc(F)cc1 (centres undefined)	-1	-1	4.6*	-2	0
COC(=O)C1CN(C2CCCC2)CCS(=O)(=O)N1Cc1ccc(C)cc1 (centres undefined)	-2	-1	.	-2	-2
Cc1ccc(CN2CCCCC(NC(=O)Nc3ccccc3-c3ccccc3)C2=O)cc1 (centres undefined)	-1	-3	.	-2	-2
O=C(CSc1ccc(Cl)cc1)Nc1ccc(N2CCN(c3ccccc3)CC2)c(F)c1	-1	3	0	-1	0
COc1cccc(-c2ncn(CCc3ccccc3OC)c2CC(C)C)c1	-2	-5	.	-4	-2
O=C(Nc1ccccc1)C1CC(=O)N(Cc2ccccc2)C1 (centres undefined)	0	-1	1	0	0
O=C(CNS(=O)(=O)c1cc2ccccc2s1)N1CCN(c2ccccn2)CC1	-1	-2	.	-2	-1
Fc1ccc(NC(=S)N2CCOCC2)c(F)c1	-1	-2	-1	-1	-1
Cc1c(C)n(C)c2ccc([N+](=O)[O-])cc12	-1	-2	3	-2	1
CSc1nsc(N/N=C/c2ccc3c(c2)OCO3)c1C#N	0	12*	2	3	2
COCC#Cc1cnc2c(c1)C(=O)N([C@@H](C)CO)C[C@H](C)[C@H](CN(C)C(=O)c1ccc3c(c1)OCO3)O2	-1	1	.	1	0
COC(=O)[C@@]12CCCCC3=C1N(CCC3)C(=O)[C@H]2CC(=O)NCc1ccccc1	0	1	.	-3	-1
Cc1ccc(NC(=O)/C(C#N)=C(\N)C(Cl)(Cl)Cl)nc1	.	.	8.1*	.	.
CC(C)(C)NC(=O)NC(=O)COc1ccccc1C#N	0	9	5.1*	2	3
Cc1ccc(NC(=O)c2cnccn2)cc1C	0	11*	4.6*	3	2
CC1(C)OC(C)(C)C(=N/O)/C1=N\N	-1	-5	.	0	0
CC(=O)N/C(N)=N/c1nc(=O)c2ccccc2s1	0	3	3	1	1
CCOC(=O)c1cc(-c2ccc(N)cc2)sc1N	-1	5	-1	-1	2
CC(C)(C)CN1CCN(Cc2cc3ccccc3[nH]2)CC1CCO (centres undefined)	0	2	0	6.3*	0
Cc1cc(C)nc(NC(=O)/C=C/c2ccc3c(c2)OCO3)c1	0	10	1	3	4.2*
CC1CCC/C(=N/NC(=O)c2ccccc2-n2cccc2)C1 (centres undefined)	-1	1	-1	6.1*	0
Nc1nnc(Cc2c[nH]c3ccccc23)s1	1	3	0	5.7*	-1
